GLA inh pH 4.5 = qHTS Assay for Inhibitors of Human alpha-Galactosidase at pH 4.5 | Alpha-galactosidase A (Homo sapiens), P06280 | purified enzyme, 4-MU-alpha-Gal fluorescence, pH 4.5 | activity change, negative = inhibition, % at 105 µM | 230,000 tested, under 10 active | AID 1467, 2008
GAA glycogen = qHTS Assay for Inhibitors and Activators of Human alpha-Glucosidase Cleavage of Glycogen; AID 2100, 2009; recombinant GAA, glycogen substrate, Amplex Red glucose oxidase fluorescence; Lysosomal alpha-glucosidase (Homo sapiens), P10253; Potency, µM (series often up to 76.4 µM), most hits filed as inhibitors; 300,000 compounds, 0.38% hits;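 also: the screen sought inhibitors and activators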
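qHTS, 1536-well; enzyme 4 nM final; cpd up to 77 uM; substrate bovine liver glycogen 30 ug; 50 mM citrate/phosphate pH 5.0, 0.01% Tween-20; 37 C, 40 min; Amplex Red detection 45 min RT; Hill fit → AC50.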
aGlu spleen mod = qHTS Assay for Inhibitors and Activators of Human alpha-Glucosidase From Spleen Homogenate; Lysosomal alpha-glucosidase (Homo sapiens), P10253; human spleen homogenate, 4-MU-alpha-glucoside fluorescence; Potency, µM (highest dose often 79.9 µM), usual class: inhibitors; 240,000 compounds, 0.006% hits
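Human spleen homogenate (1 ug) incubated with compounds and 1 mM 4-methylumbelliferyl-alpha-D-glucopyranoside in pH 5.0 citrate/phosphate buffer, 37 C, 40 min. Stopped at pH 10; 4-MU fluorescence (Ex 365/Em 440 nm); AC50 by Hill fit.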
aGal spleen mod = qHTS Assay for Inhibitors and Activators of Human alpha-Galactosidase From Spleen Homogenate. human spleen homogenate, 4MU-alpha-Gal fluorescence, 40 min. Potency, µM (series often up to 80 µM), actives largely listed as inhibitors. 240,000 compounds, 0.008% hits. AID 2107, 2009
Target sequence (P06280 32-429 limits assumed): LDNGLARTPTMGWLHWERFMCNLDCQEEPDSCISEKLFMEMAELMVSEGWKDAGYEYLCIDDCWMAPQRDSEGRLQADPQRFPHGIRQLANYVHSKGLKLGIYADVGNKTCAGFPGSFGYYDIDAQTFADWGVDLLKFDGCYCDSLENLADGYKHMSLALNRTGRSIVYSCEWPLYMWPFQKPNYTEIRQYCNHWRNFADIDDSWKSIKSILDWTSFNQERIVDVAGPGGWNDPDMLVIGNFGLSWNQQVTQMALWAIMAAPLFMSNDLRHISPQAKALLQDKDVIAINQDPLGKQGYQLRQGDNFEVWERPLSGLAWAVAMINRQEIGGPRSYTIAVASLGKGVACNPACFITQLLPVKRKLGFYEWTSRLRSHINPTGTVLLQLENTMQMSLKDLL
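Fluorogenic readout (Ex 365/Em 440 nm) of 4-methylumbelliferone released from 1 mM 4-MU-alpha-galactoside by spleen homogenate, 40 min at 37C, pH 5.0. Data normalized to no-enzyme and enzyme controls; Hill-equation AC50 from compound titrations.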
GAA inhib = qHTS Assay for Inhibitors of Human alpha-Glucosidase as a Potential Chaperone Treatment of Pompe Disease; purified human GAA, 4-MU-alpha-glucoside fluorescence; Potency, µM (doses to about 76.9 µM), actives largely listed as inhibitors; 200,000 compounds, 0.005% hits
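Human alpha-glucosidase, 4 nM, pre-mixed with test compounds before 400 uM 4-methylumbelliferyl substrate; 20 min room temperature at pH 5.0. Fluorescence read after pH 10 stop; AC50 values from Hill-equation fits.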
N370S GC = qHTS Assay for Inhibitors and Activators of N370S glucocerebrosidase as a Potential Chaperone Treatment of Gaucher Disease | N370S GC spleen homogenate, 4MU-glucoside fluorescence | 330,000 compounds, 0.092% hits | Potency, µM (series often up to 59.4 µM), most hits filed as inhibitors
Each line names hits and unclear results; the compound was inactive in the other large screens. Shown are actives, neighbours in structure and some others; about 0.41% of the full set was active somewhere. Calls follow the shape of the dose curve; as a rule, active = well fitted curve in the direction sought with a large enough effect; inconclusive = small, poorly fitted or top-dose-only effect, or another doubt; inactive = no such curve, though single readings can be large; an effect the other way counts as inactive or inconclusive.

COc1ccc(C(=O)CCNc2ccc(F)cc2)cc1	none (no result: GAA inhib)
CC1(C)CN(c2ccccc2)N(C(=O)c2ccc(C#N)cc2)C1=O	GAA glycogen 20µM
COc1ccc(N(CC(=O)Nc2cc(C)ccc2C)S(=O)(=O)c2c(C)[nH]c(=O)[nH]c2=O)cc1	N370S GC inconclusive (no result: GLA inh pH 4.5, aGlu spleen mod, aGal spleen mod, GAA inhib)
CNC(=S)Nc1ccc(Br)cc1	none
CC12CCC=CC1C(c1ccc3ccccc3c1Br)N(Cc1ccccc1)C2=O (configuration not stated)	none (no result: GLA inh pH 4.5, GAA glycogen, GAA inhib)
Cc1ccc(Nc2cc(C)nc(-c3ccccc3)n2)cc1	N370S GC 3.2µM (no result: GLA inh pH 4.5, aGlu spleen mod, aGal spleen mod, GAA inhib)
COc1ccc(OC2C(O)COC2/C=C/C#Cc2ccccc2)cc1 (configuration not stated)	none (no result: GLA inh pH 4.5, GAA glycogen, GAA inhib)
Oc1ccc(/C=N/Nc2nccnc2Cl)c(O)c1	GAA glycogen 11.2µM, N370S GC inconclusive
CCCCCCCCCCCCCCOc1ccc(C(=O)O)o1	none (no result: GLA inh pH 4.5, GAA glycogen, GAA inhib)
COc1ccc(-n2nnnc2C2CCN(S(=O)(=O)c3ccc(NC(C)=O)cc3)CC2)cc1	none (no result: GLA inh pH 4.5, aGlu spleen mod, aGal spleen mod, GAA inhib, N370S GC)
Cn1ccc2cc(-c3ccc4ncnc(NCc5ccc6c(c5)OCO6)c4c3)ccc21	none (no result: GLA inh pH 4.5, GAA glycogen, aGlu spleen mod, aGal spleen mod, GAA inhib)
Cc1cccc(-n2c3c(cc(-c4nc(-c5ccc(Cl)cc5)cs4)c2=O)C(=O)CC(C)(C)C3)c1	none (no result: GLA inh pH 4.5, aGlu spleen mod, aGal spleen mod, GAA inhib, N370S GC)
COc1ccc(Nc2nc(C)c(-c3ccccc3)s2)cc1	GAA glycogen 14µM
CCOc1ccc(OCC)c(S(=O)(=O)NNC(=O)c2c(C)nc3ccccn23)c1	none
CCCCCCCCCCCCCC[C@@H](O)[C@@H](O)[C@H](CO)NC(C)=O	none (no result: GLA inh pH 4.5, GAA glycogen, GAA inhib)
CC(C)(C)NC(=S)Nc1ccc(Br)cc1	none
COc1ccc2c(c1)-c1c(sn(-c3ccc(OC)c(OC)c3)c1=S)C(C)(C)N2	GAA glycogen 22µM
O=c1[nH]c(CN2CCN(c3ccccc3O)CC2)nc2ccccc12	GAA glycogen 7.9µM, GAA inhib inconclusive
Cc1cc(C)cc(N(CC(=O)Nc2ccc(C(F)(F)F)cc2)S(=O)(=O)c2c(C)[nH]c(=O)[nH]c2=O)c1	N370S GC 2.2µM (no result: GLA inh pH 4.5, aGlu spleen mod, aGal spleen mod, GAA inhib)
N#Cc1ccc(CS(=O)(=O)c2ccccc2)cc1	none (no result: GAA glycogen, GAA inhib)
CNC(=S)Nc1ccc(Nc2ccccc2)cc1	GAA glycogen 25µM
CC(=O)c1ccc(N2CCN(c3ccc(C(N)=O)cc3[N+](=O)[O-])CC2)cc1	none
Oc1ccc(/C=N/Nc2cccc3cccnc23)c(O)c1	GAA glycogen 25.1µM
CC(C)C[C@H](NC(=O)[C@@H](Cc1c[nH]c2ccccc12)NC(=O)[C@H](Cc1ccc(O)cc1)NC(=O)[C@H](CO)NC(=O)[C@H](Cc1c[nH]c2ccccc12)NC(=O)[C@H](Cc1cnc[nH]1)NC(=O)[C@@H]1CCC(=O)N1)C(=O)N[C@@H](CCCN=C(N)N)C(=O)N1CCC[C@H]1C(=O)NCC(N)=O	none (no result: GLA inh pH 4.5, GAA glycogen, GAA inhib)
CCc1cccc(C)c1Nc1c(-c2cccs2)nc2nc(C)cc(C)n12	none (no result: GLA inh pH 4.5, aGlu spleen mod, aGal spleen mod, GAA inhib, N370S GC)
CC1(C)CN(c2ccccc2)N(C(=O)c2ccc(F)cc2)C1=O	none
Cc1ccc(C)c(N2CCN(S(=O)(=O)c3ccc4c(c3)NC(=O)CC(=O)N4)CC2)c1	N370S GC 14.1µM (no result: GLA inh pH 4.5, aGlu spleen mod, aGal spleen mod, GAA inhib)
COc1cc(C(=O)NNc2nc3cc4c(cc3s2)OCO4)cc(OC)c1OC	GAA glycogen 25µM
Fc1ccc(-c2nc3ccccn3c2NCc2ccc3c(c2)OCO3)cc1	GAA glycogen inconclusive, N370S GC inconclusive
Cc1cc(Nc2ccc(Cl)cc2)nc(NCc2ccccc2)n1	N370S GC 22µM

Bioassay records as filed in PubChem BioAssay.
